What all share (assay): NCI-60 one-dose screen, 48 h (100 = growth as untreated, 0 = no growth, -100 = all killed)
Holding throughout (details): 10 µM unless noted

Assay [1] concerns HCT-15 colon.
For assay [2], the system named is HT29 colon.
Assay [3] deals with SNB-75 CNS.
Assay [4] deals with SNB-19 CNS.
Assay [5] has as its system U251 CNS.
Assay [6] relates to PC-3 prostate.
In assay [7] the test system is SK-MEL-5 melanoma.
The subject of assay [8] is UACC-62 melanoma.
Assay [9] relates to LOX IMVI melanoma.
For assay [10], the system named is SK-MEL-28 melanoma.
Assay [11] relates to SN12C renal.
Assay [12] deals with UO-31 renal.
Assay [13] relates to ACHN renal.
Assay [14] has as its system CAKI-1 renal.
Assay [15] concerns A498 renal.
The test system of assay [16] is CCRF-CEM leukemia.
For assay [17], the system named is MOLT-4 leukemia.
The subject of assay [18] is SK-MEL-2 melanoma.
Assay [19] deals with EKVX NSCLC.
In assay [20] the test system is TK-10 renal.

The structures appear in SMILES notation. “And” between values parts separate entries of the source, which are not always exact repeats. Equal values may be shown once. This is part of a sample that, as a whole, favours compounds with a hit. Of some 83,000 tested, about 20% had one in any assay.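 Percent growth is the endpoint: 0 to 100 indicates growth inhibition (40 means 60% inhibition), 0 means no net growth, and negative values indicate cell death.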 The source made the active and inactive calls. Rule for the calls: active = growth percent below 10; inactive = the rest.

On to `C[N+](C)(C)CN1C(=O)c2ccccc2C1=O`, for which the growth in [1] is 103% (inactive); in assay [2], 99.6% (inactive); in assay [3], 77.5% (inactive); in assay [4], 98.5% (inactive); in [5], 102% (inactive); in [6] it was 96.4% (inactive). Besides, the growth in assay [7] was 102% (inactive); in assay [8], 101% (inactive); in assay [9], 103% (inactive); in assay [10], 98.6% (inactive); in assay [11] it was 100% (inactive); in assay [12] it was 97.3% (inactive). Besides, the growth in assay [13] is 102% (inactive); in assay [14], 94.4% (inactive); in assay [15], 98.2% (inactive); in [16], 101% (inactive); in assay [17] it was 94.2% (inactive).

As for `O=C(O)CN(CCN(CC(=O)O)CC(=O)O)CCN(CC(=O)O)CC(=O)O`, the growth in [1] was 9.67% (active) and 99.9% (inactive) and 107% (inactive); in assay [2], 2.39% (active) and 108% (inactive) and 94.8% (inactive); in assay [3] it was 9.81% (active) and 87.3% (inactive) and 85.8% (inactive); in [4] it was 27.6% (inactive) and 101% (inactive) and 98.6% (inactive); in [5], 4.18% (active) and 106% (inactive) and 94.1% (inactive); in [6] it was 9.35% (active) and 92.8% (inactive) and 93.5% (inactive). Further, the growth was 3.74% (active) and 103% (inactive) and 106% (inactive) in assay [7]; 8.73% (active) and 95.6% (inactive) and 101% (inactive) in assay [8]; -31.4% (active) and 101% (inactive) and 106% (inactive) in [9]; 24% (inactive) and 105% (inactive) and 99.4% (inactive) in [10]; -31.4% (active) and 101% (inactive) and 93.2% (inactive) in [18]; -24.9% (active) and 105% (inactive) and 111% (inactive) in assay [19]. The growth in [11] is 1.71% (active) and 99.1% (inactive) and 101% (inactive); in assay [20], -24.1% (active) and 110% (inactive) and 94% (inactive); in assay [13], 97.5% (inactive) and 104% (inactive); in assay [14], -7.19% (active) and 87% (inactive); in [15], 12.7% (inactive); in [16] it was 5.22% (active) and 97.7% (inactive) and 102% (inactive). Also, in assay [17], the growth was -17.3% (active) and 113% (inactive) and 96% (inactive).

`NC(=O)c1ccccc1OCC(O)CO` (configuration not stated): the growth is 98.1% (inactive) in assay [1]; 105% (inactive) in [2]; 84.5% (inactive) in assay [3]; 102% (inactive) in assay [4]; 99.5% (inactive) in assay [5]; 103% (inactive) in assay [6]. The growth is 101% (inactive) in assay [7]; 98.5% (inactive) in assay [8]; 104% (inactive) in assay [9]; 105% (inactive) in assay [10]; 103% (inactive) in assay [18]; 101% (inactive) in assay [11]. The growth in assay [12] was 99.7% (inactive); in assay [20], 110% (inactive); in [13] it was 103% (inactive); in assay [14], 97.5% (inactive); in [16], 93.6% (inactive); in assay [17] it was 108% (inactive).

As to `COc1ccc2ccccc2c1/C=N/N1CCCCC1`, the growth in assay [1] is 99.4% (inactive); in [2], 101% (inactive); in assay [3], 87.6% (inactive); in assay [4], 88.1% (inactive); in assay [5], 97.8% (inactive); in assay [6], 95.9% (inactive). Moreover, the growth was 98.3% (inactive) in assay [7]; 89.1% (inactive) in [8]; 93% (inactive) in [9]; 96.5% (inactive) in assay [10]; 102% (inactive) in assay [18]; 93.6% (inactive) in assay [19]. Moreover, the growth in assay [11] was 96.9% (inactive); in [20], 105% (inactive); in assay [13], 99% (inactive); in assay [14], 85.7% (inactive); in assay [16], 96.7% (inactive); in [17], 88.3% (inactive).

For `COc1cc(NS(C)(=O)=O)ccc1Nc1c2ccccc2nc2c(C)cccc12`, the growth in [1] is 7.59% (active) and 0.251% (active); in assay [2], -36.8% (active) and 0.935% (active); in [3] it was -7.95% (active) and -6.77% (active); in [4], 19.8% (inactive) and 25.2% (inactive); in assay [5], -3.95% (active) and -7.3% (active); in assay [6] it was 17.8% (inactive) and 28.4% (inactive). The growth in [7] is -29.9% (active) and 2.9% (active); in [8], 1.52% (active) and 23.3% (inactive); in [9] it was -49.9% (active) and -3.55% (active); in assay [10], 21.6% (inactive) and 21% (inactive); in assay [18] it was 20.4% (inactive) and 44.2% (inactive); in assay [11] it was -8.74% (active) and 6.11% (active). For the same molecule, the growth in assay [12] was -22.1% (active) and -17.6% (active); in assay [13], -60.1% (active) and -56.2% (active); in assay [14], -35.7% (active) and -10.5% (active); in assay [15] it was -44% (active) and -27.8% (active); in assay [16], -11% (active); in assay [17] it was -12.1% (active) and -13.6% (active).

`O=C(N/N=C/c1ccc2c(c1)OCO2)c1ccncc1`: the growth in assay [1] is 106% (inactive) and 104% (inactive); in assay [2] it was 101% (inactive) and 105% (inactive); in [3] it was 77.9% (inactive) and 98.4% (inactive); in assay [4] it was 111% (inactive) and 103% (inactive); in assay [5] it was 104% (inactive); in assay [6] it was 104% (inactive) and 88.5% (inactive). Further, the growth in assay [7] was 105% (inactive); in assay [8], 91.3% (inactive) and 97.5% (inactive); in assay [9], 97.4% (inactive) and 101% (inactive); in assay [10], 103% (inactive) and 106% (inactive); in assay [18], 110% (inactive) and 108% (inactive); in [19], 104% (inactive) and 101% (inactive). The growth in assay [11] is 94.4% (inactive) and 98.4% (inactive); in [20] it was 91.2% (inactive) and 111% (inactive); in assay [13], 107% (inactive) and 103% (inactive); in [16], 113% (inactive) and 101% (inactive); in assay [17], 133% (inactive).

For `COc1ccc(CCN(C)CCCC(C#N)(c2ccc(OC)c(OC)c2)C(C)C)cc1OC` (configuration not stated), the growth is 94% (inactive) and 86.4% (inactive) and 101% (inactive) in [1]; 79.2% (inactive) and 74.7% (inactive) and 93.8% (inactive) in assay [2]; 65% (inactive) and -24.5% (active) and 86.8% (inactive) in assay [3]; 107% (inactive) and 101% (inactive) and 105% (inactive) in assay [4]; 90.4% (inactive) and 95.2% (inactive) and 99.9% (inactive) in assay [5]; 76.3% (inactive) and 68.4% (inactive) and 95.5% (inactive) in assay [6]. The growth was 94% (inactive) and 99.8% (inactive) and 101% (inactive) in assay [7]; 106% (inactive) and 97% (inactive) and 101% (inactive) in assay [8]; 92.3% (inactive) and 95.4% (inactive) and 92.7% (inactive) in assay [9]; 106% (inactive) and 99.7% (inactive) in assay [10]; 93.5% (inactive) and 109% (inactive) in assay [18]; 92.1% (inactive) and 90.3% (inactive) and 98.6% (inactive) in assay [19]. Also, the growth was 92.7% (inactive) and 107% (inactive) and 109% (inactive) in assay [11]; 93.2% (inactive) and 95.8% (inactive) in assay [13]; 56.5% (inactive) and 96.5% (inactive) and 75.5% (inactive) in assay [15]; 95% (inactive) and 86.2% (inactive) and 97.9% (inactive) in assay [16]; 72.9% (inactive) and 83.8% (inactive) and 95.8% (inactive) in assay [17].

`CC(C(=O)O)n1cc(C#N)c(=O)[nH]c1=O` (configuration not stated): the growth in assay [1] is 104% (inactive) and 102% (inactive); in assay [2] it was 110% (inactive) and 104% (inactive); in assay [3], 83.7% (inactive) and 76.9% (inactive); in assay [4] it was 107% (inactive) and 101% (inactive); in [5] it was 111% (inactive) and 107% (inactive); in assay [6], 95.3% (inactive). Besides, the growth in [7] is 105% (inactive) and 102% (inactive); in assay [8], 103% (inactive) and 99.7% (inactive); in [9], 110% (inactive) and 98.6% (inactive); in assay [18] it was 120% (inactive) and 102% (inactive); in [19] it was 95.6% (inactive) and 110% (inactive); in [11], 98.6% (inactive) and 96.1% (inactive). For the same molecule, the growth in assay [12] is 81.3% (inactive) and 82.4% (inactive); in [20], 112% (inactive) and 110% (inactive); in [13], 100% (inactive) and 96.5% (inactive); in assay [14] it was 86.5% (inactive) and 93.1% (inactive); in [15], 107% (inactive); in assay [16] it was 91.6% (inactive) and 103% (inactive). Besides, the growth in assay [17] is 90% (inactive) and 107% (inactive).

For `OCCN1CCN(CCCN2c3ccccc3Sc3ccc(Cl)cc32)CC1`, the growth in assay [1] was 49.6% (inactive) and 80.8% (inactive); in assay [2], 1.64% (active) and 18.2% (inactive); in assay [3], 59.8% (inactive) and 45.6% (inactive); in [4] it was 75.6% (inactive) and 100% (inactive); in [5], 58.2% (inactive) and 73.1% (inactive); in assay [6] it was 47.7% (inactive) and 67% (inactive). For the same molecule, the growth in assay [7] is 50.4% (inactive); in [8], -64.3% (active) and 23.5% (inactive); in assay [9], 29.4% (inactive) and 69.6% (inactive); in assay [18], 46.5% (inactive) and 74.9% (inactive); in [19] it was 66.8% (inactive); in assay [11], 50.2% (inactive) and 72.8% (inactive). Also, the growth in assay [12] was 36.1% (inactive) and 45.1% (inactive); in assay [20], 47.8% (inactive) and 75.4% (inactive); in [13] it was 62.3% (inactive) and 76.1% (inactive); in assay [14], 47.9% (inactive) and 68.8% (inactive); in assay [15], 58.4% (inactive) and 77.8% (inactive); in [16], 40.6% (inactive) and 55.9% (inactive). For the same molecule, the growth in assay [17] is 47.9% (inactive) and 53.3% (inactive).

The record behind these values is PubChem BioAssay (NCI).
